Results filed as inconclusive are left out. The source made the active and inactive calls. Calls come from the whole dose curve; as a rule, active = well fitted curve in the direction sought with a large enough effect in the repeat runs; inconclusive = weak or mixed curves; inactive = no such curve, though single readings can be large; an effect the other way counts as inactive or inconclusive.
Key:
[1] = qHTS RealTime-Glo MT Cell Viability Assay in HepG2 cells - 40 hour (AID 1224870); note: nearly all actives have a fitted effect of over 50% in size
Procedure, shortened: (§1)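 Real-time viability: cells seeded at 600 per well together with NanoLuc and cell-permeant prosubstrate, compounds added after 5 h incubation. Luminescence tracked at 0, 8, 16, 24, 32 and 40 h of exposure.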

[2] = A CellTox Green Cytotoxicity Assay to monitor cytotoxicity in HEK293 cells - 40 hour (AID 1224871); note: nearly all actives have a fitted effect of over 45% in size
Procedure, shortened: (§2)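 Fluorescence intensity, read at 0, 8, 16, 24, 32 and 40 h of compound treatment, reflected dye binding to DNA of dead HEK293 cells; compounds (23 nL, DMSO) were added 5 h after plating cells with reagent.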

[3] = qHTS RealTime-Glo MT Cell Viability Assay in HepG2 cells - 8 hour (AID 1224873); note: nearly all actives have a fitted effect of over 55% in size
Procedure, shortened: as §1

[4] = A CellTox Green Cytotoxicity Assay to monitor cytotoxicity in HEK293 cells - 24 hour (AID 1224875); note: series mostly up to about 77 µM; nearly all actives have a fitted effect of over 45% in size
Procedure, shortened: as §2

[5] = A CellTox Green Cytotoxicity Assay to monitor cytotoxicity in HepG2 cells - 16 hour (AID 1224876); note: nearly all actives have a fitted effect of over 45% in size
Procedure, shortened: (§3)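 Using 1536-well format, dye-containing HepG2 suspension was seeded, allowed 5 h at 37 C/5% CO2, dosed by pintool with compounds, positive and negative controls, and imaged for fluorescence across 40 h.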

[6] = qHTS RealTime-Glo MT Cell Viability Assay in HepG2 cells - 32 hour (AID 1224877); note: nearly all actives have a fitted effect of over 55% in size
Procedure, shortened: (§4)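 qHTS, HepG2, 600 cells/well, RealTime-Glo (NanoLuc + prosubstrate) added with cells; 5 h preincubation; DMSO compound addition; 37 C; luminescence at 0/8/16/24/32/40 h.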

[7] = A CellTox Green Cytotoxicity Assay to monitor cytotoxicity in HepG2 cells - 24 hour (AID 1224878); note: nearly all actives have a fitted effect of over 45% in size
Procedure, shortened: as §3

[8] = A CellTox Green Cytotoxicity Assay to monitor cytotoxicity in HepG2 cells - 40 hour (AID 1224879); note: nearly all actives have a fitted effect of over 40% in size
Procedure, shortened: as §3

[9] = qHTS RealTime-Glo MT Cell Viability Assay in HEK293 cells - 0 hour (AID 1224880)
Procedure, shortened: (§5)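 Viable HEK293 cells reduce a cell-permeant prosubstrate; the product diffuses out and is consumed by NanoLuc in the medium to give light. Compounds went in after a 5 h incubation and plates were read over the treatment course.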

[10] = A CellTox Green Cytotoxicity Assay to monitor cytotoxicity in HEK293 cells - 32 hour (AID 1224881); note: nearly all actives have a fitted effect of over 40% in size
Procedure, shortened: as §2

[11] = A CellTox Green Cytotoxicity Assay to monitor cytotoxicity in HepG2 cells - 0 hour (AID 1224882); note: nearly all actives have a fitted effect of over 35% in size
Procedure, shortened: as §3

[12] = A CellTox Green Cytotoxicity Assay to monitor cytotoxicity in HepG2 cells - 32 hour (AID 1224883); note: nearly all actives have a fitted effect of over 50% in size
Procedure, shortened: as §3

[13] = A CellTox Green Cytotoxicity Assay to monitor cytotoxicity in HEK293 cells - 8 hour (AID 1224884); note: nearly all actives have a fitted effect of over 35% in size; note: potency is the fitted concentration of half-maximal effect
Procedure, shortened: as §2

[14] = qHTS RealTime-Glo MT Cell Viability Assay in HepG2 cells - 16 hour (AID 1224885); note: nearly all actives have a fitted effect of over 50% in size
Procedure, shortened: as §4

[15] = qHTS RealTime-Glo MT Cell Viability Assay in HEK293 cells - 24 hour (AID 1224886); note: nearly all actives have a fitted effect of over 50% in size; note: potency is the fitted concentration of half-maximal effect
Procedure, shortened: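 Assay medium contained NanoLuc luciferase plus cell-permeant prosubstrate, added with HEK293 cells at 600 cells/well. After 5 h at 37 C/5% CO2 compounds were added; plates stayed at 37 C for 40 h with serial luminescence reads.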

[16] = qHTS RealTime-Glo MT Cell Viability Assay in HEK293 cells - 8 hour (AID 1224887); note: nearly all actives have a fitted effect of over 50% in size; note: potency is the fitted concentration of half-maximal effect
Procedure, shortened: as §5

[17] = A CellTox Green Cytotoxicity Assay to monitor cytotoxicity in HEK293 cells - 16 hour (AID 1224888); note: nearly all actives have a fitted effect of over 35% in size
Procedure, shortened: as §2

[18] = qHTS RealTime-Glo MT Cell Viability Assay in HepG2 cells - 0 hour (AID 1224889); note: nearly all actives have a fitted effect of over 50% in size
Procedure, shortened: as §4

[19] = qHTS RealTime-Glo MT Cell Viability Assay in HEK293 cells - 40 hour (AID 1224874); conditions: RealTime-Glo luminescence; max response: active compounds read low; note: nearly all actives have a fitted effect of over 50% in size
Procedure, shortened: as §5
% is set by controls: 0 for no effect and ±100 for the full control effect.

c1ccc2c(c1)ccc1c3ccccc3ccc21
inactive: outcome [1] | Potency [2] | outcome [3] | outcome [4] | outcome [5] | outcome [6] | outcome [7] | Potency [8] | Potency [9] | Potency [10] | outcome [11] | Potency [12] | Potency [13] | outcome [14] | Potency [15] | Potency [16] | outcome [17] | Potency [18]

C#CC(C)N(C)C(=O)Nc1ccc(Cl)cc1 (stereo unspecified)
inactive: outcome [1] | Potency [2] | outcome [4] | outcome [5] | outcome [6] | outcome [7] | Potency [8] | Potency [10] | outcome [11] | Potency [12] | Potency [13] | outcome [14] | outcome [17] | Potency [18]

O=C(O)C(=O)Cc1ccccc1
inactive: outcome [1] | Potency [2] | outcome [4] | outcome [5] | outcome [6] | outcome [7] | Potency [8] | Potency [9] | Potency [10] | outcome [11] | Potency [12] | Potency [13] | outcome [14] | Potency [15] | Potency [16] | outcome [17] | Potency [18]

COc1cc(NS(=O)(=O)c2ccc(N)cc2)nc(OC)n1
inactive: outcome [1] | Potency [2] | outcome [3] | max response [19] 5.69% | outcome [4] | outcome [5] | outcome [7] | Potency [8] | Potency [9] | Potency [10] | outcome [11] | Potency [12] | Potency [13] | outcome [14] | Potency [15] | Potency [16] | outcome [17] | Potency [18]

CC(=O)NCc1c(I)c(NC(C)=O)c(I)c(C(=O)O)c1I
inactive: outcome [1] | Potency [2] | max response [19] 3.65% | outcome [4] | outcome [6] | Potency [9] | Potency [10] | Potency [13] | outcome [14] | Potency [15] | Potency [16] | outcome [17] | Potency [18]

CCCCOCCOC(=O)COc1nc(Cl)c(Cl)cc1Cl
active: Potency [13] 38.9 µM
inactive: outcome [1] | Potency [2] | max response [19] 7.86% | outcome [4] | outcome [5] | outcome [6] | outcome [7] | Potency [8] | Potency [9] | Potency [10] | outcome [11] | Potency [12] | outcome [14] | Potency [15] | outcome [17]

CCCCCCOc1ccccc1C(N)=O
inactive: outcome [1] | Potency [2] | outcome [3] | outcome [4] | outcome [6] | outcome [7] | Potency [9] | Potency [10] | outcome [11] | Potency [12] | Potency [13] | outcome [14] | outcome [17] | Potency [18]

CCN(CC)CC(=O)Nc1c(C)cccc1C
active: Potency [15] 9.52 µM | Potency [16] 10.7 µM
inactive: outcome [1] | Potency [2] | outcome [3] | outcome [4] | outcome [5] | outcome [6] | outcome [7] | Potency [8] | Potency [10] | outcome [11] | Potency [12] | Potency [13] | outcome [14] | outcome [17] | Potency [18]

O=C1c2ccccc2C(=O)c2cc(S(=O)(=O)O)ccc21
inactive: outcome [1] | Potency [2] | outcome [3] | outcome [4] | outcome [5] | outcome [6] | outcome [7] | Potency [8] | Potency [9] | Potency [10] | outcome [11] | Potency [12] | Potency [13] | outcome [14] | outcome [17] | Potency [18]

CO[C@@H]1[C@@H](OC(N)=O)[C@@H](O)[C@H](Oc2ccc3c(O)c(NC(=O)c4ccc(O)c(CC=C(C)C)c4)c(=O)oc3c2C)OC1(C)C
inactive: outcome [1] | Potency [2] | outcome [3] | outcome [4] | outcome [5] | outcome [6] | outcome [7] | Potency [8] | Potency [9] | Potency [10] | outcome [11] | Potency [12] | Potency [13] | outcome [14] | Potency [15] | Potency [16] | outcome [17] | Potency [18]
